Screening results deposited in PubChem BioAssay by National Center for Advancing Translational Sciences (NCATS).
This excerpt belongs to a sample that is enriched for hits.
Pf Dd2 growth: inhibitors of Plasmodium falciparum Dd2 growth. P. falciparum Dd2 growth, SYBR Green, 72 h. Potency, µM (series often up to 28.9 µM), without a hit: at the top dose activity, negative = inhibition, actives largely listed as inhibitors. actives 4.3% (n = 120,000); active means well fitted inhibition curve with a large enough effect;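 further: plate controls were DMSO vehicle for no effect and reference drug for full effect; nearly all actives have a fitted effect of over 65% in size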
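Infected erythrocytes (Dd2, 0.3% parasitemia, 2.5% hematocrit final) are added to compound in RPMI-1640/Albumax II medium, grown 72 h at 37C in low oxygen, then lysed with saponin/Triton-X containing SYBR Green and read by fluorescence.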
The depositor's hits bear a star; i = inactive; ! = not confirmed by another sample; [ ] = remark or other dose. Potency means the concentration at half of the fitted maximal effect.

SMILES | Pf Dd2 growth
CCc1noc(-c2cn(C3CCN(C(=O)c4cccc(NC(C)=O)c4)C3)nn2)n1 (stereo not given) | i
COCCN1C(=O)CS(=O)(=O)C12CCN(C(=O)c1sccc1C)CC2 | -15%
COCCN1CCCCCC(O)c2cc(C(=O)NCc3cc(F)cc(F)c3)ccc21 (stereo not given) | 13µM*
O=C(O)c1cn(C2CCCCCC2)nn1 | -6%
CC1=C[C@@H](CNC(=O)NCCO)[C@H](C(C)C)C[C@H]1CC(=O)NCc1cccnc1 | -17%[44.1 µM]
CC(=O)Nc1ccc(CNC[C@H]2Cn3c(-c4ccc(F)cc4)cnc3CO2)cc1 | -41%[44.1 µM]
Cc1nc(C)c(C(=O)N2CCc3n[nH]c(=O)n3CC2)s1 | 8%
CN(CC1CCCN(CCc2cccc(C(F)(F)F)c2)C1)C(=O)c1ccc2[nH]ccc2c1 (stereo not given) | 10µM*
O=C(NC1CCCCC1)[C@@H]1C[C@@H](O)CN1C1CCN(C(=O)c2ccco2)CC1 | -7%
O=C([C@@H]1C[C@@H](c2ccc(F)cc2)N([S+](=O)([O-])c2cccnc2)C1)N1CCOCC1 | -22%[44.1 µM]
NC(=O)[C@@H]1CCCN1CC[C@H]1CN(S(=O)(=O)c2ccccc2)CC[C@H]1CC(=O)O | 17%[44.1 µM]
COc1cccc(C(=O)N2CCC3(C2)C(=O)N(CCc2ccccc2)c2ccccc23)c1 (stereo not given) | 7.9µM*
FC(F)(F)c1ccc2nc([C@H]3CCN(Cc4ncc[nH]4)C3)[nH]c2c1 | i
COC[C@@H]1CN(Cc2c(C)noc2C)C[C@H]1C(=O)NC1CC1 | -2%
C=CCN1CCN(C(=O)CN2CC3CC(C2)[C@H]2CCCC(=O)N2C3)CC1 (stereo not given in full) | 8%
Cc1ncsc1CCC(=O)N1CCC2(CCNCC2)CC1 | -6%
CC(NC(=O)c1ccc(Cn2c(SCc3ccccc3)nc3cccnc32)cc1)c1ccccc1 (stereo not given) | 14%
CN(C)c1ccc(C(=O)N[C@H]2C[C@@H](c3nc(-c4ccc5c(c4)OCO5)no3)N(C)C2)cc1 | i
O=C1CCC2(CCCN(C(=O)c3ccc(=O)[nH]c3)C2)CN1CCc1cnc[nH]1 (stereo not given) | -3%
COc1nccc(N2CCC(CC(=O)N3CCCN(c4ncccn4)CC3)CC2)n1 | i
c1cncc(Nc2cc3c(cn2)CN(Cc2ccsc2)CCN3)c1 | 8.9µM*
Cc1cc(Cl)ccc1S(=O)(=O)N1CCc2nn(C)c(=O)n2CC1 | i
COc1ccc(-c2nc3cc(C)ccc3cc2CN2CCCC(CO)C2)cc1OC (stereo not given) | -20%
CC(=O)N1CCc2c(sc3c2c(=O)n(-c2cccc(Cl)c2C)c(=O)n3Cc2ccccc2C)C1 | 8.9µM*
COc1ccc(C(=O)N2CC3CC(C2)[C@H]2CCCC(=O)N2C3)cn1 (stereo not given in full) | -8%
SMILES | Pf Dd2 growth
CC(C)=CCn1c(-c2ccccc2Cl)cn2cc(C(=O)NCCCO)nc2c1=O | 7.9µM*
CCCNc1cc(N2CCC(CCC(=O)N(C)CCc3ccncc3)CC2)ncn1 | -35%
Cc1cccc(C(=O)N2CCCC(c3noc(COc4ccccc4)n3)C2)c1 (stereo not given) | 2%
c1cnc(N2CCOCC2)c(OC2CCNC2)n1 (stereo not given) | 1.4µM*
O=C(N[C@@H]1CCN(C(=O)CSc2ccccn2)C[C@H]1O)c1ccncc1 | -10%
O=C(C1CCC1)N1CC[C@H]2COC(=O)N2c2cc(F)ccc2C1 | -2%[44.1 µM]
CN1CC(=O)N(c2ccccc2)Cc2c(NCc3cccc(C(F)(F)F)c3)ncnc21 | -7%
O=C(COc1ccccc1)NCc1ccc2c(c1)CCN2C(=O)c1ccc(Cl)cc1 | 62%
CCOC(=O)c1cc(-c2ccc(OC)cc2)n(CCC(=O)NCc2ccc(OC)cc2)c1C | 4µM*
N#Cc1ccc(C(=O)N2CCC3(CC2)NC(=O)N(Cc2ccccc2Cl)C3=O)cc1 | 2.5µM*
Cn1cc(-c2cc(=O)c3ccnc(Nc4ccc5[nH]ccc5c4)c3o2)cn1 | 7.1µM*
COc1ccccc1-c1ccc(CN2CCCC(c3nc4ccc(C)cc4c(=O)[nH]3)C2)cc1 (stereo not given) | 7.9µM*!
COc1ccc(OCC2c3cc(OC)c(OC)cc3CCN2C(=O)COc2ccc(Cl)cc2Cl)cc1 (stereo not given) | 10µM*
CCn1cc(S(=O)(=O)N2CCC(Oc3ccc(-c4noc(COC)n4)cc3)C2)cn1 (stereo not given) | 64%[5.79 µM]
Clc1ccc(CN2CCc3nc(Nc4ccc5c(c4)OCCO5)ncc3C2)cc1 | i
Cn1cc(CN2CCOC[C@H](Oc3cnccn3)C2)cn1 | 0%[44.1 µM]
CC(C)C(=O)N1CCN(c2nc3c(s2)CC(C(=O)NCCc2cccs2)CC3)CC1 (stereo not given) | -16%
O=C(c1ccccc1)N1CCC[C@H]1c1nc(-c2ccc(F)cc2)no1 | -26%
COCCC1(NC(=O)c2cc(C)n(C)n2)CCN(C2CCOCC2)CC1 | -13%
Cc1ccc(-n2ncc(C(=O)NCCCN3CCN(C)CC3)c2C2CCN(C(=O)OC(C)(C)C)CC2)c(C)c1 | i
CCOc1ccc2c(c1)c(=O)c(C(=O)c1ccc(CC)cc1)cn2CC(=O)Nc1ccccc1OC | -7%
COc1ccc(-c2noc([C@@H]3C[C@H](NS(=O)(=O)c4ccccc4)CN3C)n2)cc1 | i
COc1ccccc1-c1nc2nccc(-c3cc4ccccc4o3)n2n1 | i
CN1CCC2(CC1)CC(=O)N(CC(=O)N(C)CCc1cnn(C)c1)C2 | -7%
COc1ccccc1N1CCN(C(=O)c2c(C)oc3ncn(CC(C)C)c(=O)c23)CC1 | 8%
SMILES | Pf Dd2 growth
CC(=O)N1CCC(N2CC3(C2)C(=O)N(CCCN2CCCC2=O)C(=O)[C@@H]2C[C@@H](O)CN23)CC1 | 41%
COCCn1c(COc2ccc3c(c2)ncn3C)nnc1C1CC(N)C1 (stereo not given) | -17%
COc1ccc(NC(=O)Cn2nc(C(F)(F)F)c3c2CCCC3)cc1OC | -7%
O=C(CC1COCCN1)NCCc1cnn(-c2ccccc2)c1 (stereo not given) | -22%
Cc1ccc(-c2nnc(Nc3ccc(Br)cc3)c3ccccc23)cc1S(=O)(=O)NCC1CCCO1 (stereo not given) | 10µM*
CC(C)CC(=O)N1CCOc2ccc(CN3CCc4ccccc4C3)cc2C1 | i
CCN(CC)c1cc(CCC(=O)NCCOC)ccn1 | 3%
Cc1cnc(C(=O)NC2C[C@H]3CC[C@@H](C2)N3C(=O)Cc2c(C)noc2C)cn1 (stereo not given in full) | 5%
Cc1cc(C[C@@H]2COC[C@@H]2NC(=O)c2cc(C)oc2-c2ccccc2)on1 | 10%
CCC(C)NC(=O)CN1CN(c2ccccc2)C2(CCN(C(=O)c3cccc(OC)c3)CC2)C1=O (stereo not given) | -15%
CN(CC1CCOC1)C(=O)c1ccc(F)cc1Cl (stereo not given) | i[5.79 µM]
CC(NC(=O)C1(c2ccc(NS(C)(=O)=O)cc2)CCCCC1)c1ccc(F)cc1 (stereo not given) | -25%
COc1ccccc1/C=C/C(=O)Nc1nc2n(n1)C(c1ccc(F)cc1)C=C(c1ccccc1)N2 (stereo not given) | 10µM*
Cn1c(CO[C@H]2CN(Cc3ccc(S(C)(=O)=O)cc3)C[C@H]2F)nc2ccccc21 | -6%[44.1 µM]
CN1CC(=O)N(c2ccccc2F)Cc2c(NCc3ccc4c(c3)OCO4)ncnc21 | -2%
O=C(NCc1ccccc1-n1cncn1)C12CNCC1CNC2 (stereo not given) | -2%
Cc1ccccc1C(=O)Nc1ccc2nc(SCCOc3ccccc3)sc2c1 | i
COc1cccc(CCC(=O)N2CCC3(CC2)NC(=O)N(c2ccccc2)N3)c1 | -11%
O=C(COc1ccccc1)Nc1sc2c(c1C(=O)Nc1ccccc1)CCCCC2 | 25%
COc1ccc(-n2c(-c3ccc(C)cc3)cc3c2CC(C)(C)CC3=O)c(OC)c1 | 13µM*
